Screens from PubChem BioAssay.
This is a sample that favours compounds with a hit; in the whole collection about 2.7% have one here.
FBPA coupling cs: qHTS Assay for Inhibitors of Fructose-1,6-bisphosphate Aldolase from Giardia Lamblia: Coupling assay counterscreen; actives 0.67% (n = 290,000); AID 2472, 2010; coupling enzyme system counterscreen, AmpLite Red fluorescence; activity change, negative = inhibition, % at 58.2 µM, hits read low; in the data active = activity change below about -30%
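Counterscreen lacking aldolase: glyceraldehyde-3-phosphate coupling-enzyme reagent preincubated 10 min at RT with compound (at 57.5 uM final), then substrate/coupling system with AmpLite Red added; fluorescence read at 525/598 nm after 20 min RT.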
Tau fluor cs: Counterscreen qHTS for Inhibitors of Tau Fibril Formation, Fluorescence Polarization; tau K18 P301L Alexa594 fluorescence, heparin fibrillization; Potency, µM (highest dose often 57.7 µM), for the others: at the highest dose activity change, negative = decrease; actives 0.93% (n = 280,000); also: potency is read from the fitted curve at half-maximal effect; nearly all actives have a fitted effect of over 55% in size
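Human tau K18 P301L (15 uM unlabeled, 0.24 uM Alexa 594-labeled) in 100 mM sodium acetate pH 7 with 20 uM heparin, 6 hr at 37 C. ThT 30 uM added, 1 hr ambient; Alexa 594 FP and total fluorescence read at 555/632 nm.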
Tau ThT inhib: qHTS for Inhibitors of Tau Fibril Formation, Thioflavin T Binding | Microtubule-associated protein tau (Homo sapiens), P10636 | recombinant tau K18 P301L (four-repeat tau fragment), heparin-induced fibrillization, ThT fluorescence | Potency, µM (top dose mostly 57.4 µM), for inactives: at the top dose activity, negative = inhibition, most hits filed as inhibitors | actives 2.1% (n = 270,000) | AID 1460, 2008; also: potency is read from the fitted curve at half-maximal effect; nearly all actives have a fitted effect of over 55% in size
Target sequence (P10636 561-689 P618L limits assumed): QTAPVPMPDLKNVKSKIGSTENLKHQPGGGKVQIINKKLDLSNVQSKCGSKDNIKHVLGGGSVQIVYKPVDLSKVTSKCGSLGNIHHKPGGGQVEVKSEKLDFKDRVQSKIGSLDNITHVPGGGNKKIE
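Tau K18 P301L fragment (15 uM unlabeled plus 0.24 uM Alexa 594-labeled) in 100 mM sodium acetate pH 7 with compound, fibrillization induced by 20 uM heparin for 6 hr at 37 C. Thioflavin T (30 uM) added, fluorescence read after 1 hr (ex 450, em 510 nm).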
Tau fibril FP: qHTS for Inhibitors of Tau Fibril Formation, Fluorescence Polarization; Microtubule-associated protein tau (Homo sapiens), P10636; Potency, µM (highest dose often 57.7 µM), for the others: top-dose activity, negative = inhibition, usual class: inhibitors; actives 0.39% (n = 280,000); K18 P301L tau heparin fibrillization, Alexa594 FP, 6 h; also: potency is read from the fitted curve at half-maximal effect; nearly all actives have a fitted effect of over 55% in size
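Read-out: fluorescence polarization of Alexa 594-labeled tau (0.24 uM), 555 nm excitation, 632 nm emission. Mixtures held 15 uM unlabeled K18 P301L, compound and 20 uM heparin, pH 7 acetate buffer, incubated 6 hr at 37 C.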
An asterisk follows results filed as active; ? = inconclusive; nt = no result given; [ ] = remark or other dose. Unless noted, calls follow the shape of the dose curve; as a rule, active = well fitted curve in the direction sought with a large enough effect; inconclusive = small, poorly fitted or top-dose-only effect, or another doubt; inactive = no such curve, though single readings can be large; an effect the other way counts as inactive or inconclusive. % is scaled to controls: 0 for no effect and ±100 for the full control effect.

SMILES	FBPA coupling cs	Tau fluor cs	Tau ThT inhib	Tau fibril FP
COc1cccc(C(=O)Nc2nnc(S(=O)(=O)N3CCCc4ccccc43)s2)c1	nt	-13%	?	4%
COc1cccc(CNC(=O)c2ccc(CS(=O)Cc3ccc(Cl)cc3)o2)c1 (stereo not drawn)	nt	-15%	0%	4%
CCNc1ccccc(C(=O)/C=C/c2ccc3c(c2)OCO3)c1=O	-27	?	14µM*	?
COc1cc2c(cc1OC)C(=O)N(C)CC2	-2	-22%	-18%	-8%
CCN1CCN(Cc2ccc(NC(=O)c3ccc(C)c(NC(=O)C(=O)c4c[nH]c5ccccc45)c3)cc2C(F)(F)F)CC1	-2	-24%	-14%	?
NS(=O)(=O)c1ccc(N/N=C/c2ccc(C(=O)O)cc2)c([N+](=O)[O-])c1	-2	-20%	11µM*	-4%
Nc1ccccc1Nc1cc(-c2ccccc2)[nH]n1	-1	?	14µM*	8%
CC1CCN(C2=C(NS(=O)(=O)c3ccccc3)C(=O)c3ccccc3C2=O)CC1	-30	11µM*[quencher]	13µM*	?
O=C1S/C(=C\c2ccc(O)c([N+](=O)[O-])c2)C(=O)N1Cc1cccc([N+](=O)[O-])c1	9	?	11µM*	18%
C(=C\c1ccco1)/C=N/n1cnnc1	-40*	-29%	25µM*	32µM*
O=C1c2cccc3c(Nc4ccccc4Cl)c([N+](=O)[O-])cc(c23)C(=O)N1CCO	2	?	11µM*	18%
CCc1ccc(NC(=O)c2ccc(CN3C(=O)C(C)=C(c4ccc(C)cc4)S3(=O)=O)cc2)cc1	nt	-9%	6%	-15%
CCOc1ccccc1CN1CCc2nc(N3CCN(C)CC3)ncc2C1	nt	-6%	-14%	6%
CCOc1ccc(NS(=O)(=O)c2ccc3[nH]c4c(c3c2)CCCC4)cc1	nt	13µM*[quencher]	-1%	-1%
CCOC(=O)c1ccc(CN(Cc2ccc(F)cc2)S(=O)(=O)c2cc(C(=O)Nc3cccc(C(F)(F)F)c3)ccc2F)cc1	nt	0%	7%	14µM*
COc1ccc(NS(=O)(=O)c2ccc3[nH]c4c(c3c2)CCCCC4)cc1	nt	3.5µM*[quencher]	?	-11%
COc1cc(/C=C2\C(=O)N(C)C(=S)N2C)ccc1O	2	-14%	?	12%
O=C(O)C1CC(CCCP(=O)(O)O)CCN1 (stereo not drawn)	2	nt	nt	nt
CC(/C=C/c1ccco1)=N\NC(=O)c1cccnc1	-9	-26%	28µM*	?
C[C@@]1(O)CCOC(=O)C1	-2	nt	nt	nt
CNc1ccc(/C=C2\CSc3ccccc3C2=O)cc1[N+](=O)[O-]	-3	14%	2.5µM*	-1%
CCN1C(=O)c2ccccc2Sc2ccc(NC(=O)Nc3cccc([N+](=O)[O-])c3C)cc21	nt	?	1%	16µM*
COc1ccccc1-c1nc2ccccc2nc1-c1ccccc1OC	-1	-4%	0%	1%
Cc1cccc(N2CCN(S(=O)(=O)c3cc(C(=O)Nc4ccc(Oc5ccccc5)cc4)ccc3F)CC2)c1C	nt	-17%	0%	28µM*
Cc1ccc(N=C2NC(=O)/C(=C/c3cccn3C)S2)cc1C	-2	-21%	?	-4%
SMILES	FBPA coupling cs	Tau fluor cs	Tau ThT inhib	Tau fibril FP
CCN(CC)C(=O)COc1ccc(/C(C)=N/Nc2ncc(Cl)cc2Cl)cc1	10	-5%	?	4%
O=C(CCN1C(=O)/C(=C/c2ccc(Cl)cc2)SC1=S)Nc1cccc(C(=O)O)c1	7	nt	nt	nt
COc1cc2c(=O)c(C(=O)c3ccc(C)c(C)c3)cn(Cc3ccc(F)cc3)c2cc1OC	nt	-16%	?	-2%
CCOc1ccc(NC(=O)NCCN2CCN(c3cc(Cl)ccc3C)CC2)cc1	nt	14µM*[quencher]	?	?
O=c1c(-c2cc(F)cc(F)c2)nc2cnc(N3CCOCC3)nc2n1CCc1ccccc1	2	nt	nt	nt
COc1cc(/C=N/Nc2nc3ccccc3s2)ccc1OC(=O)c1ccccc1F	-2	7.1µM*[quencher]	?	12%
Cc1ccc(O)c(NC(=O)c2cc([N+](=O)[O-])ccc2Cl)c1	-4	0%	9%	0%
Cc1ccc(/C=C/c2onc(C)c2S(=O)(=O)N2CCC(C(=O)NCC(C)c3ccccc3)CC2)cc1 (stereo not drawn)	nt	2%	13%	-6%
CC(C)c1ccc(C(=O)CC2(O)C(=O)N(CCc3ccccc3)c3ccc(Cl)cc32)cc1 (stereo not drawn)	nt	-5%	-3%	-9%
O=C(Oc1cccnc1)c1ccc([N+](=O)[O-])cc1	1	8.9µM*[quencher]	?	12%
OC[C@@H]1OC(O)[C@H](O)[C@H](O)[C@H]1O (stereo partly drawn)	0	nt	nt	nt
CCCCSCCCNC(=O)c1c[nH]c2ccc(S(=O)(=O)Nc3cccc(OC)c3)cc2c1=O	nt	?	5%	2µM*
CCOc1cc(C(c2c(C)[nH][nH]c2=O)c2c(C)[nH][nH]c2=O)ccc1OCc1ccc([N+](=O)[O-])cc1	-14	?	11µM*	-5%
COc1ccc(/C(C)=N/Nc2nc3ccccc3nc2C)cc1	-1	?	11µM*	6%
Cc1ccc2[nH]c(=O)c(C(c3nnnn3CC3CCCO3)N3CCc4ccccc4C3)cc2c1 (stereo not drawn)	-29	-24%	32µM*	?
Nc1ccc(Nc2nc(-c3cc4ccccc4oc3=O)cs2)cc1	1	8.9µM*[quencher]	?	13%
COc1ccccc1Cn1c(CNS(=O)(=O)c2cccc([N+](=O)[O-])c2)nc2cccnc21	nt	-3%	-2%	12%
Cc1cccc(-c2noc(CNC(=O)c3ccccc3Br)n2)c1	nt	-14%	-3%	-11%
Cc1c(C=O)c(Cl)n(C)c(=O)c1C#N	-46*	-2%	?	-8%
CNC(=O)[C@H](C)/C=C(\c1cccnc1)C(NC(=O)OCc1ccccc1)c1ccc(C(=O)OC)cc1 (stereo partly drawn)	11	-2%	-8%	6%
O=C(Nc1cccc(C(F)(F)F)c1)c1cccnc1	0	-5%	0%	-3%
CC(=O)c1cc2c(cc1N/C(=N/S(=O)(=O)c1ccc(C)cc1)c1ccc(F)cc1)OCO2	nt	-12%	?	-13%
CCc1cccc(C)c1NC(=O)COC(=O)c1c2c(nc3ccccc13)/C(=C\c1cccs1)CCC2	-2	-25%	?	-2%
Cc1cccc(/C=C2\CS/C(=C\c3cccc(C)c3)C2=O)c1	1	-19%	3.5µM*	-3%
CCn1c2ccc(Cl)cc2c2nc3ccccc3nc21	-6	-23%	16µM*	-10%
COc1ccccc1CNc1ncncc1-c1cccc(C#N)c1	1	-8%	-9%	-7%
COC(=O)c1c(SCC(=O)Nc2cc(F)ccc2F)[nH]c2ccc(C)cc2c1=O	nt	?	7.1µM*	-3%
CC(=O)c1ccc(NC(=O)c2cnc(N3CCCC3)nc2C)cc1	nt	-11%	?	-1%
COc1ccc(Nc2nc(-c3cc4cccc(OC)c4oc3=O)cs2)cc1	0	?	?	11%
COc1ccc(N=N/C(=C\O)C(=O)c2cccs2)cc1	-1	?	13µM*	4%
